This is an account of results in PubChem BioAssay (NCI).

What all share (assay): NCI-60 one-dose screen, 48 h (100 = growth as untreated, 0 = no growth, -100 = all killed)
What all share (details): 10 µM unless noted

For assay [1], the system named is HCT-15 colon.
The subject of assay [2] is HT29 colon.
For assay [3], the system named is SNB-75 CNS.
Assay [4] has as its system SNB-19 CNS.
In assay [5] the test system is U251 CNS.
Assay [6] relates to PC-3 prostate.
Assay [7] deals with SK-MEL-5 melanoma.
Assay [8] relates to UACC-62 melanoma.
Assay [9] has as its system SK-MEL-28 melanoma.

Each structure is given as a SMILES string. Compounds without any hit were thinned out: in the full panel of roughly 83,000, 20% have a hit.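 48-hour exposure, single concentration, 96-well plates; percent growth endpoint where 0 means no net growth. Active: below 10.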 Values without a mark were called inactive. Activity calls are given as the source filed them.

As for `COc1cc2nc(Cl)nc(Nc3cccc(C(=O)/C=C/c4ccccc4)c3)c2cc1OC`, the growth in assay [1] is -34.1% (active); in [2] it was 4.17% (active); in [3] it was 62.1%; in assay [4], 32.9%; in assay [5], 21.4%; in assay [6], 49.2%. Further, the growth was 68.8% in [7], 57.8% in assay [8] and 56.4% in assay [9].
Take `C/C(Cc1ccc(Cl)cc1)=C(/c1ccc(Cl)cc1)c1ccc(OCCN2CCCC2)cc1`: the growth is 28.3% in assay [1]; 22.1% in assay [2]; 78.2% in [3]; 89.8% in assay [4]; 58.3% in [5]; 65.4% in assay [6]. For the same molecule, the growth is 93.1% in [7], 95.6% in assay [8] and 98.2% in [9].
Regarding `CCCCCC1CCCCN1C(=O)OCC` (stereo not given), the growth was 96% in assay [1]; 101% in assay [2]; 88.4% in assay [3]; 105% in [4]; 96.7% in assay [5]; 91.9% in assay [6]. Moreover, the growth in assay [7] was 116%; in assay [8], 105%; in assay [9], 106%.
Turning to `COc1ccc(/C=C/C(=O)c2ccc([N+](=O)[O-])cc2)cc1`, the growth in assay [1] is 104%; in assay [2] it was 95.3%; in [3], 104%; in assay [4], 96.9%; in [5], 97.5%; in assay [6], 92%. Besides, the values for the growth in [7], in [8] and in assay [9] were 105%, 88% and 112%, respectively.
For `Cc1ccc(S(=O)(=O)Nc2ccc(-c3cc(-c4cccc(F)c4)c(C#N)c(N)n3)cc2)cc1`, the growth was -23.3% (active) in assay [1]; -7.07% (active) in assay [2]; -11.7% (active) in [3]; 51.4% in [4]; 22.6% in assay [5]; 18.6% in assay [6]. For the same molecule, the growth in [7] was 28.4%; in assay [8], -6.88% (active); in assay [9], -33.3% (active).
For `COc1cccc(NC(=O)c2sc3nc4c(cc3c2N)C(=O)CCC4)c1`, the growth in [1] was 15.7%; in [2], 4.77% (active); in assay [3], -0.688% (active); in assay [4], 41.6%; in [5], 14.3%; in [6], 10.5%. The figures for the growth in assay [7], in [8] and in assay [9] were 3.83% (active), 34.5% and 62.9%, respectively.
As to `Cc1cc2nc3c4cc(N)ccc4n(CCN(C)C)c3nc2cc1C`, the growth in assay [1] is -24% (active); in [2], 14.3%; in assay [3] it was 20.1%; in [4], 13.2%; in [5], 16.2%; in assay [6], 21.8%. Besides, the growth in assay [7] is 21.8%; in assay [8], 6.43% (active); in assay [9], 13.3%.
On to `C=C(C)[C@@H]1CC[C@]2(C(=O)N3CCN(CC)CC3)CC[C@]3(C)[C@H](CC[C@@H]4[C@@](C)(CCC(=O)N5CCN(CC)CC5)[C@H](C(=C)C)CC[C@]43C)[C@@H]12`, for which the growth was 9.11% (active) in [1]; 17.3% in [2]; 69.2% in assay [3]; 85.1% in [4]; 40.6% in [5]; 32.5% in assay [6]. For the same molecule, the results for the growth in assay [7], in assay [8] and in assay [9] were 45.5%, 50.9% and 55.8%, respectively.
Take `O=C(/C=C/c1ccc2ccccc2c1)Nc1ncc(Cc2ccccc2)s1`: the growth in [1] is 55.7%; in assay [2], 69.5%; in assay [3] it was 34.4%; in assay [4], 69.5%; in assay [5], 25.8%; in assay [6] it was 71.2%. Besides, the growth is 92.8% in assay [7], 59.8% in assay [8] and 85% in [9].
Take `NC(N)=N/N=C/c1ccc(-c2ccc(-c3ccc(Cl)cn3)s2)cc1`: the growth in [1] was -4.03% (active); in [2] it was 11.9%; in [3], 88.9%; in assay [4], 94.2%; in assay [5] it was 20.6%; in [6] it was -42.3% (active). Further, the growth was 91.6% in [7], 99.1% in assay [8] and 99.2% in assay [9].
For `C=C(C)[C@@H]1CC[C@]2(CN)CC[C@]3(C)[C@H](CC[C@@H]4[C@@](C)(CCCN)[C@H](C(=C)C)CC[C@]43C)[C@@H]12`, the growth is 62.8% in assay [1]; 17.9% in [2]; 79.8% in assay [3]; 89.5% in [4]; 74% in assay [5]; 71.5% in [6]. The growth in assay [7] was 88.3%; in assay [8] it was 100%; in assay [9], 100%.
Take `N#C/C(=C\c1ccc(-c2ccccc2)o1)c1nc(-c2ccco2)cs1`: the growth in [1] was 47.6%; in assay [2], 99.8%; in assay [3], 91.9%; in assay [4] it was 94.1%; in assay [5], 98.3%; in assay [6], 77.8%. For the same molecule, the growth is 73.5% in [7], 77.9% in assay [8] and 105% in [9].
As to `c1cc(N2CCCC2)c2nc(-c3[nH]ncc3Nc3ncnc4[nH]ccc34)[nH]c2c1`, the growth in [1] is -26.4% (active); in assay [2], 1.13% (active); in assay [3], -59.6% (active); in assay [4], -13.1% (active); in assay [5], 3% (active); in assay [6], 3.86% (active). The results for the growth in assay [7], in assay [8] and in assay [9] were -89.3% (active), -78.5% (active) and -53.3% (active), respectively.
On to `C=COCCCCCCCCCCCCCCCCCC`, for which the growth in assay [1] was 114%; in assay [2] it was 102%; in [3], 122%; in [4], 96.9%; in [5], 106%; in assay [6] it was 84.5%. For the same molecule, the growth was 112% in assay [7], 88.6% in [8] and 104% in assay [9].
Take `C[C@H]1[C@@H]2[C@H]3CC[C@@H]4[C@@]5(C)Cc6c([nH]c7ccccc67)C(C)(C)[C@@H]5CC[C@@]4(C)[C@]3(C)CC[C@]23CO[C@]1(C)[C@@H](C(=O)/C=C/c1ccccn1)C3`: the growth was 85.9% in assay [1]; 82.6% in [2]; 90.9% in assay [3]; 85.6% in assay [4]; 81.7% in [5]; 60.3% in [6]. Besides, the values for the growth in assay [7], in assay [8] and in assay [9] were 88.5%, 79% and 97.4%, respectively.
